{"source": "PubChem BioAssay AID620", "about": "(Sanford-Burnham Center for Chemical Genomics, 2007)", "note": "Hit rate of the full screen: of about 87,000 compounds, about 360 (0.41%) were called active. This excerpt belongs to a sample that is enriched for actives. Unmarked numbers belong to inactive results. No stated cut-off is given here; in the data, active means cytotoxicity above about 50%; inactive means the rest.", "data": [{"test": "cytotoxicity in HT1080 fibrosarcoma cells, cell-based, fluorescence readout (AID 620);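 further: cells exposed to compound overnight then 4 h with Alamar Blue; 0% = vehicle DMSO and 100% = killing control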", "settings": "HT1080 viability, at 10 µM, hits give high values", "values": [{"smiles": "COc1ccc2c(c1)c(=O)oc1cc(OCC(=O)N3CCCC(C)C3)ccc12", "note": "(stereo not drawn)", "cytotoxicity": "-1.8%"}, {"smiles": "COc1nnc(-c2ccc(C)c(S(=O)(=O)NCCO)c2)c2ccccc12", "cytotoxicity": "12.8%"}, {"smiles": "O=C(NCC(c1ccc(F)cc1)N1CCOCC1)c1ccc(Br)o1", "note": "(stereo not drawn)", "cytotoxicity": "-5.4%"}, {"smiles": "Cc1ccc(C)c(N2CCN(C(=O)c3ccc(CS(=O)(=O)c4ccccc4C)o3)CC2)c1", "cytotoxicity": "34%"}, {"smiles": "CCCOCCOC(=O)c1[nH]c2c(c1C)C(=O)CC(c1cc(OC)ccc1OC)C2", "note": "(stereo not drawn)", "cytotoxicity": "1.3%"}, {"smiles": "CCOc1ccc2nc(SCC(=O)NC(=O)NCc3ccco3)[nH]c2c1", "cytotoxicity": "-12.9%"}, {"smiles": "Cc1noc(C)c1CSc1nc2ccccc2c(=O)n1-c1ccccc1", "cytotoxicity": "48.9%"}, {"smiles": "O=C(OCn1ncc(Br)c(Br)c1=O)c1ccc(F)cc1", "cytotoxicity": "95.8% (active)"}, {"smiles": "CC1=CC(C)(C)Nc2ccc(OC(=O)c3cccnc3)cc21", "cytotoxicity": "14.7%"}, {"smiles": "CC1=C/C(=N\\OS(=O)(=O)c2ccccc2)C=CC1=O", "cytotoxicity": "35.8%"}, {"smiles": "CC(/C=N/NC(=O)c1ccc(Br)cc1)=C\\c1ccccc1", "cytotoxicity": "-15.4%"}, {"smiles": "CCOC(=O)c1ccccc1NC(=O)Cn1c(-c2nonc2N)nc2ccccc21", "cytotoxicity": "60.4% (active)"}, {"smiles": "CCC(C)(C)NC(=O)CN(C(=O)CCC(=O)Nc1cc(C)ccn1)c1ccc2c(c1)OCO2", "cytotoxicity": "-1.1%"}, {"smiles": "CCOc1ccc(NC(=O)c2cnccn2)cc1", "cytotoxicity": "-17%"}, {"smiles": "O=C(OCC#CCSc1nnc(-c2ccc([N+](=O)[O-])cc2)o1)c1cccs1", "cytotoxicity": "-10.8%"}, {"smiles": "CC1=CC(C)(C)N(C(=O)CN2C(=O)c3ccccc3C2=O)c2ccccc21", "cytotoxicity": "12.7%"}, {"smiles": "CCNC(=O)COc1ccc(S(=O)(=O)Nc2ccccc2)cc1", "cytotoxicity": "2.5%"}, {"smiles": "COc1ccc(C2=NOC(C(=O)NC(C)C)C2)cc1", "note": "(stereo not drawn)", "cytotoxicity": "-5.6%"}, {"smiles": "CCCn1c(=O)c2ccccc2n2c(SCC(=O)c3cc(C)n(CC4CCCO4)c3C)nnc12", "note": "(stereo not drawn)", "cytotoxicity": "6.6%"}, {"smiles": "C=CCn1c(SCc2c(C)noc2C)nc2ccccc2c1=O", "cytotoxicity": "60.3% (active)"}, {"smiles": "CCCCCOc1ccc(C(=O)C(c2ccccc2)N2CCOCC2)cc1", "note": "(stereo not drawn)", "cytotoxicity": "-2%"}, {"smiles": "Cc1cc(C)n(-c2nc3ccccc3nc2N2CCOCC2)n1", "cytotoxicity": "-0.9%"}, {"smiles": "O=C(NC1=NCCS1)c1ccncc1", "cytotoxicity": "-1.5%"}, {"smiles": "C=Cn1c(C(=O)O)cc(CC)c1-c1ccccc1", "cytotoxicity": "-2.7%"}, {"smiles": "Cc1nnc(SCC(=O)Nc2ccc3c(c2)OCO3)o1", "cytotoxicity": "12.7%"}, {"smiles": "Cc1ccc(S(=O)(=O)N2C(=S)SCC2(C)C)cc1", "cytotoxicity": "14.3%"}, {"smiles": "Cc1cccc2cc3c(N)c(C(=O)N4CCOCC4)sc3nc12", "cytotoxicity": "59% (active)"}, {"smiles": "CCOC(=O)CSc1nc(-c2ccccc2)cc(C(F)(F)F)n1", "cytotoxicity": "-7.2%"}, {"smiles": "CCOC(=O)c1[nH]c(C)c(C(=O)Nc2ccc(Cl)cc2)c1C", "cytotoxicity": "0.6%"}, {"smiles": "CCOC(=O)CSC1=C(C#N)C(c2ccc(C)o2)CC(=O)N1", "note": "(stereo not drawn)", "cytotoxicity": "59.5% (active)"}, {"smiles": "CSc1cc(-c2ccccc2)n(Cc2ccc(Cl)cc2Cl)c(=O)c1C#N", "cytotoxicity": "-9.5%"}, {"smiles": "COc1ccc(OCc2nc3ccccc3[nH]2)cc1", "cytotoxicity": "5.1%"}, {"smiles": "Cc1cnc(C(=O)OCC(=O)N2c3ccccc3NC(=O)C2(C)C)cn1", "cytotoxicity": "-0.5%"}, {"smiles": "C[N+]1(CC(=O)Nc2ccc(F)cc2)CCN(C(=O)c2ccco2)CC1", "cytotoxicity": "15.7%"}, {"smiles": "Cc1ccccc1-n1c(SCC(=O)N2CCOCC2)nc(O)cc1=O", "cytotoxicity": "3.4%"}, {"smiles": "Cc1c(NC(=O)c2ccccc2)c(=O)n(-c2ccccc2)n1C", "cytotoxicity": "-12.6%"}, {"smiles": "O=C(CSc1nc2ccccc2o1)c1ccccc1", "cytotoxicity": "-3.2%"}, {"smiles": "CCOc1ccc(N(CC(=O)Nc2ccc(C)cc2)S(=O)(=O)c2c(C)noc2C)cc1", "cytotoxicity": "3.5%"}, {"smiles": "CCOc1ccccc1N1CC(O)=C(c2nc3ccccc3s2)C1=N", "cytotoxicity": "68.7% (active)"}, {"smiles": "CCSc1nnc(NC(=O)c2ccc(Br)s2)s1", "cytotoxicity": "68.3% (active)"}, {"smiles": "CC1=CC(=O)C=C(C)C1=NOS(=O)(=O)c1ccccc1", "cytotoxicity": "51.3% (active)"}, {"smiles": "COc1ccc(S(=O)(=O)N2c3cc(Cl)ccc3Oc3nc4ccccc4nc32)cc1", "cytotoxicity": "70.2% (active)"}, {"smiles": "Cc1cc(NC(=O)c2ccco2)ccc1-n1cnnn1", "cytotoxicity": "-8.1%"}, {"smiles": "N#CC1=C(N)Oc2cc3ccccc3cc2C1c1cccs1", "note": "(stereo not drawn)", "cytotoxicity": "-2.7%"}, {"smiles": "Nc1cccc2cnccc12", "cytotoxicity": "20.7%"}, {"smiles": "COc1ccc(N2CCCCn3c2nc2c3c(=O)[nH]c(=O)n2C)cc1", "cytotoxicity": "3.8%"}, {"smiles": "COc1ccc(C(N)=O)cc1N", "cytotoxicity": "2.5%"}, {"smiles": "c1ccc(Nc2ccccc2Nc2ccccn2)nc1", "cytotoxicity": "0.4%"}, {"smiles": "COc1cc(C)c(C(C)C)cc1S(=O)(=O)n1ccnc1", "cytotoxicity": "-1.7%"}, {"smiles": "N#Cc1cn(CCCOc2ccccc2)c2ccccc12", "cytotoxicity": "24.2%"}, {"smiles": "COc1cc(NC(=O)COc2ccc(F)cc2)nc(OC)n1", "cytotoxicity": "5%"}, {"smiles": "CCOc1ccc(Nc2cc(C)nc(N3CCOCC3)n2)cc1", "cytotoxicity": "-0.6%"}, {"smiles": "CC[Si](CC)(CC)c1c2c(nc3ccc(OC)cc13)-c1cccc(=O)n1C2", "cytotoxicity": "-6.3%"}, {"smiles": "CCOc1ccccc1C(=O)N1CCOCC1", "cytotoxicity": "-16.5%"}, {"smiles": "Cc1ccc(-c2csc3ncn(/N=C/N(C)C)c(=O)c23)o1", "cytotoxicity": "1.3%"}, {"smiles": "Cc1cc(C(=O)OCC(=O)NCc2ccco2)c(C)n1-c1ccccc1", "cytotoxicity": "62.1% (active)"}, {"smiles": "Cn1c(N)c(C(=O)COC(=O)c2ccco2)c(=O)n(C)c1=O", "cytotoxicity": "-0.9%"}, {"smiles": "Cc1ccccc1NC(=O)CN1C(=O)NC2(CCCCC2)C1=O", "cytotoxicity": "10%"}, {"smiles": "COc1ccc(CCN/C=C2/CC(=O)NC2=O)cc1OC", "cytotoxicity": "0.2%"}, {"smiles": "COc1ccc(C)cc1NC(=O)NC1CCN(Cc2ccccc2)CC1", "cytotoxicity": "3%"}, {"smiles": "CCOc1cc(N2CCOCC2)c(OCC)cc1NS(=O)(=O)c1ccc(Cl)s1", "cytotoxicity": "51.9% (active)"}, {"smiles": "CC(=C/c1ccccc1)/C=N/NC(=O)c1cnccn1", "cytotoxicity": "-7.1%"}, {"smiles": "COc1ccc(-n2nnnc2S(=O)(=O)Cc2ccc(C(=O)O)cc2)cc1", "cytotoxicity": "11.4%"}]}]}
